High-throughput results as filed in PubChem BioAssay.
Hits are enriched below; roughly 8% of the tested compounds scored in any of these assays.
KB-3-1 cytotox: kills parental KB-3-1 adenocarcinoma cells; Potency, µM (top dose mostly 46.1 µM), actives largely listed as cytotoxic; KB-3-1 viability, CellTiter-Glo ATP luminescence, 72 h; 1.4% of 400,000 active; AID 1347075; further: on the % scale 0 is the no-effect control and ±100 the full control effect; nearly all actives have a fitted effect of over 60% in size
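72 h, 37 °C compound treatment of KB-3-1 parental cells; CellTiter-Glo added, 10 min, luminescence read. Data corrected against DMSO-only plates and normalized before curve fitting.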
HT1080 IDH1KD tx: kills HT-1080 cells with IDH1 knockdown | 2% of 360,000 active | AID 686971 | Potency, µM (top dose mostly 46.1 µM), for inactives: at the highest dose activity, negative = toxicity, actives largely listed as cytotoxic | HT-1080 IDH1 knockdown viability, ATP luminescence, 48 h;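 further: 0% = DMSO wells and -100% = cell-free medium wells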
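Luminescent ATP read-out (CellTiter-Glo, 10 min at room temperature) after 48 h compound exposure at 37 °C gave viability of IDH1-knockdown HT-1080 cells. Activity was normalised to DMSO and cell-free wells, then fitted as concentration-response curves.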
SW480 rerep: DNA re-replication induction in SW480 cells; SW480 DNA re-replication, Hoechst DNA content imaging, 48 h; Potency, µM (highest dose often 46.1 µM), for inactives: top-dose re-replication activation, actives largely listed as activators; 1.8% of 340,000 active; AID 624297; further: % of control where 0% means no effect; nearly all actives have a fitted effect of over 55% in size
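Per well, 250 cells were exposed to pinned compound for 48 hr. Nuclear DNA was visualised with Hoechst (40 min, 37 C) and total object intensity recorded by fluorescence scanning.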
MCF10A rerep: DNA re-replication induction in MCF 10a cells | 2.9% of 350,000 active | MCF 10A DNA re-replication, Hoechst nuclear intensity, 48 h | Potency, µM (series often up to 46.1 µM), without a hit: at the top dose activity, positive = re-replication, hits mostly activators; further: % of control where 0% means no effect; nearly all actives have a fitted effect of over 50% in size
KB-V1 MDR tox: kills drug-selected multidrug resistant KB-V1 cells; KB-V1 MDR cells viability, CellTiter-Glo, 72 h; Potency, µM (highest dose often 46.1 µM), actives largely listed as cytotoxic; 3.4% of 400,000 active; further: on the % scale 0 is the no-effect control and ±100 the full control effect; nearly all actives have a fitted effect of over 60% in size
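qHTS viability screen in drug-selected KB-V1 MDR cells: 72 h compound treatment at 37 degrees C, ATP luminescence end point.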
HT1080NT lethal: kills 2HG-producing HT-1080-NT fibrosarcoma cells | HT-1080-NT fibrosarcoma viability, CellTiter-Glo ATP luminescence, 48 h | Potency, µM (top dose mostly 46.1 µM), for the others: top-dose activity, negative = less viability, actives largely listed as cytotoxic | 1.6% of 360,000 active;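 further: NT is the 2HG producing partner of a matched IDH1 knockdown line; 0% = DMSO-treated cells and -100% = media-only wells without cells; nearly all actives have a fitted effect of over 55% in size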
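HT-1080-NT; 750 cells/well; 5% FBS RPMI; 48 h compound, 37 degrees C; CellTiter-Glo luminescence; curve fitting and curve-class assignment.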
The depositor's hits bear a star; i = inactive; ? = inconclusive; · = no result shown. The call rests on the fitted dose curve; in most records, active means well fitted curve in the direction sought with a large enough effect; inconclusive means small, poorly fitted or top-dose-only effect, or another doubt; inactive means no such curve, though single readings can be large; an effect the other way counts as inactive or inconclusive. Potency means the concentration at half of the fitted maximal effect.

SMILES	KB-3-1 cytotox	HT1080 IDH1KD tx	SW480 rerep	MCF10A rerep	KB-V1 MDR tox	HT1080NT lethal
COc1ccc(NC(=O)C(Cl)=C(Cl)Cl)cn1	?	23µM*	?	21µM*	?	16µM*
Cn1c(=O)c2c(nc(NCC3CCCC(CN)C3)n2Cc2ccc(Cl)cc2Cl)n(C)c1=O (stereo unspecified)	?	-29%	4.1µM*	?	?	?
CCC(C)(c1nnnn1-c1c(C)cccc1C)N(N=O)c1cccc(C(F)(F)F)c1 (stereo unspecified)	?	-23%	?	22%	16µM*	0%
Cc1ccc(N2C(=O)CC(N(CCc3ccccc3)C(=S)Nc3ccc(N(C)C)cc3)C2=O)cc1 (stereo unspecified)	i	?	?	?	i	-8%
COc1ccccc1CNC(=O)Cc1csc(NC(=O)Nc2ccccc2OC)n1	i	2%	2%	?	?	7%
CCOC(=O)c1sc2nc(-c3ccccc3)ccc2c1N	i	18%	?	?	i	26%
O=C(Nc1ccccc1N1CCCCC1)c1ccc(OC(F)F)cc1	i	-2%	26%	13µM*	i	-1%
Cc1cc(/C=C\c2ccc3cc(N(C)C)ccc3[n+]2C)c(C)n1-c1ccccc1	4.6µM*	1.5µM*	-8%	-3%	?	0.92µM*
CC(C)Nc1ccc(Nc2ccnc3cc4ccccc4cc23)cc1	16µM*	5.2µM*	-51%	?	?	?
COc1ccc(-n2cnnc2SCC(=O)N2CCN(S(=O)(=O)c3ccccc3)CC2)cc1	i	-1%	20%	14%	i	3%
O=c1c2cc3c(cc2n(Cc2ccc(F)cc2)c(=O)n1Cc1nc(-c2ccccc2)no1)OCO3	i	·	·	·	i	·
Cc1cc(NC(=O)c2cc([N+](=O)[O-])cc([N+](=O)[O-])c2)n(-c2ccccc2)n1	i	0%	29%	1%	?	1%
O=C(c1ccccc1Cl)N1CCN(S(=O)(=O)c2cccs2)CC1	i	1%	5%	0%	i	9%
COc1cc(O)c(C(CC(=O)N2CCOCC2)c2ccc(OC)c(OC)c2)c(OC)c1 (stereo unspecified)	i	·	·	·	i	·
Cc1cccn2c(=O)c3cc(C(=O)NCC4CCCO4)c(=N)n(C4CCCCC4)c3nc12 (stereo unspecified)	i	-15%	18µM*	18µM*	i	-9%
CC(C)(C)NC(=O)CCN(/N=C/c1ccccc1F)C1=NS(=O)(=O)c2ccccc21	i	15%	4%	-1%	i	1%
CC(C)[C@H](N)C(=O)N[C@H]1CCC2C3CC=C4C[C@@H](O)CC[C@]4(C)C3CC[C@@]21C (stereo partly specified)	i	?	·	·	i	18µM*
O=C(c1ccccc1)C(CCc1ccccn1)CCc1ccccn1	i	-3%	2%	6%	i	-2%
COC(=O)c1c(C)oc2ccc(N(C(C)=O)S(=O)(=O)c3ccccc3)cc12	23µM*	?	1%	10%	2.3µM*	-9%
CNC(=O)c1ccc(CNC(=O)OCc2ccccc2)cc1	?	0%	2%	-1%	i	-2%
COc1ccc(C(=O)Nc2c(C)ccc3nsnc23)cc1[N+](=O)[O-]	i	21%	-12%	8%	15µM*	3%
Cc1ccc(NC(=S)Nc2nc(CC(=O)Nc3ccccc3)cs2)cc1	i	7.9µM*	?	?	i	7.1µM*
COC(=O)C1CCN(C(=O)c2cc3c(=O)n4cccc(C)c4nc3n2Cc2ccccc2)CC1	i	8%	-11%	2%	i	-6%
CSc1nc2c(cnn2-c2ccc(C)c(C)c2)c(=O)[nH]1	1.6µM*	9%	-11%	0%	?	1%
CCOc1ncccc1C(=O)N1CCN(c2cccc(C)c2C)CC1	1µM*	0.18µM*	0.73µM*	?	?	0.18µM*
